Screen size: about 48,000 compounds; about 13,000 (27%) showed an effect of 50% or more. Some of the results follow.
These molecules were tested on Wolbachia pipientis (assay: Anti-Wolbachia Cell-Based Screen). Settings: 5 µM.
Assay type: functional
Design: scale not given: in the data most compounds retested in dose-response had high values

Structure (SMILES) | Percent Effect [%]
N#Cc1cccc(S(=O)(=O)NC(=O)CCOCC(F)(F)F)c1 | 2.733
CCCc1nc(C)c(CN2CC3(CCOC3)CCC2=O)s1 (stereo not given) | -4.631
COc1ccnc(N2CCN(C(=O)c3csc(C(C)C)n3)CC2)n1 | -5.502
CC(C)c1nc2n(n1)CC(NCc1cc3ccccc3o1)CC2 (stereo not given) | -25.06
CCOC(=O)c1ccc(CNC(=O)c2ccc(C)nc2)o1 | 18.5
CC(O)C(=O)N1CCN(c2ccccc2Cl)C(=O)C1 (stereo not given) | -6.675
Cc1ccc(CCC(=O)N2CCC(Nc3cccnn3)CC2)cc1 | 118.9
CCCc1ccc(S(=O)(=O)NC2(CC(N)=O)CCC2)cc1 | -11.45
Cc1noc([C@@]23CCO[C@@H]2CCN(C(=O)c2ccsc2)C3)n1 | 10.18
O=C(NCc1nc[nH]n1)c1cc(COc2ccccc2F)[nH]n1 | -17.12
Cc1ncsc1CCN(C)Cc1cc2n(n1)CCN(S(C)(=O)=O)C2 | 0.3281
CC(O)CN1CCC(CN(C)Cc2ccc(C#N)cc2F)CC1 (stereo not given) | -14.31
CN(C)C(=O)COC[C@]12COC[C@H]1CN(Cc1ccoc1)C2 | -6.231
O=C(c1ccno1)N1CC(c2nc(-c3ccco3)no2)C1 | 0.6255
COc1ccccc1CC1CCN(C(=O)CCN2CCOC2=O)CC1 | -13.03
C[C@@H]1CN(Cc2ccncc2)C[C@@]1(O)C1CC1 | 102.1
CCn1nc(CC(C)C)cc1C(=O)N1CCC(n2cnnc2)CC1 | 19.79
COc1ccc(-c2nonc2N)cc1 | 116.2
CCOCC(=O)N1CCC(C2CCN(Cc3ccc(Cl)cc3)C2)CC1 (stereo not given) | -8.468
CCCn1ncc(C(=O)NC2CCN(C3CCOCC3)CC2)c1C | -3.665
NC(=O)NC(=O)CCn1ccc(-c2ccc(F)cc2)n1 | -9.81
Cn1cnc(S(=O)(=O)N2CCCn3cnc(CN4CCCC4)c3C2)c1 | 1.863
Cc1cnc(C(=O)N2CCN(Cc3csc(C)n3)CC2)cn1 | 75.58
COCCCN1CCCC(c2nccn2CC2CCC2)C1 (stereo not given) | 85.63
Cc1ccc(C(=O)NC2CCCN(CC(N)=O)C2)c(=O)[nH]1 (stereo not given) | 108.8

Structure (SMILES) | Percent Effect [%]
COCCC(=O)N1CCn2c(COCC3CC3)cnc2C1C (stereo not given) | -18.59
CSC1(CNC(=O)N(C)Cc2sccc2C)CCOCC1 | 7.6
Cc1cccc(NC(=O)N(CCC(F)(F)F)C[C@H](O)CO)c1 | -5.672
CC(C)(C)CCN1CCCC(Cn2cc(CCO)nn2)C1 (stereo not given) | -5.43
O=S(=O)(Cc1ccccc1F)NC(CO)c1ccco1 (stereo not given) | 6.014
CC(C)COC(C)C(=O)NCc1ccc(OC(C)C)nc1 (stereo not given) | 0.7864
CC(C)c1nnc2n1CCN(c1nc3ccccc3o1)C2 | 11.04
CC(C)COCCCNC(=O)NC(C)c1ccc(-n2cncn2)cc1 (stereo not given) | -8.242
COC(=O)c1cccn1C1CCN(C(=O)c2c(C)noc2C)CC1 | 105.8
Cc1nn(C)c(C)c1C1CCCN1CCCc1nc2ccccc2o1 (stereo not given) | 0.8066
CN(C)C(=O)c1cn[nH]c1C1CCCN1Cc1c[nH]cn1 (stereo not given) | 119.4
O=C(C1CCC1)N1CCN(C(=O)c2cnccn2)[C@H]2CS(=O)(=O)C[C@H]21 | -11.57
COc1cc(CN(CCCN(C)C)Cc2ccccn2)cc2c1OCO2.O=C(O)CC(O)(CC(=O)O)C(=O)O | 126.3
Cc1ccc(CNC(=O)CN(CCC(N)=O)c2ccc(F)cc2)cc1 | 105.8
N#CCCN(CC1CC1)S(=O)(=O)c1cccc(Cl)c1 | -14.4
CCC[C@@H](NC(N)=O)C(=O)N1CCc2ccccc2CC1 | 5.215
CC(C)(CN)NS(=O)(=O)c1cccc(F)c1F.Cl | -6.445
CCN(CC)C1COc2c(cc(Br)c(C)c2C)C1=O (stereo not given) | 131.7
CCN1C(=O)C2(CCCCC2)NC1c1cc(C#N)n(C)c1C (stereo not given) | 8.458
Cc1ccc(C(=O)N2CCCC(C(=O)N3CCCCC3)C2)c(O)c1 (stereo not given) | -5.568
Fc1ccc(CN2CC[C@H]3O[C@@H](COCc4cccnc4)CC[C@H]32)cc1.O=C(O)C(F)(F)F.O=C(O)C(F)(F)F | 0.3958
COc1cccc(S(=O)(=O)NC(=O)CC2CCCO2)c1 (stereo not given) | 94.52
COC(=O)N1CCC(Oc2ccc(C(=O)NCCN(C)C)cc2Cl)CC1 | 19.93
Cc1c[nH]c(CN2CC[C@@]3(O)CCN(C(=O)C4CCC4)C[C@H]3C2)n1 | 3.285
O=C(NCC1(Sc2ccccc2)CC1)c1cc[nH]n1 | 109.2

Structure (SMILES) | Percent Effect [%]
Cc1nn(C)c(C)c1CCC(=O)Nc1cccn(C)c1=O | 0.3485
CCN(CC)c1ccc(CNC(=O)c2cnc(C)cn2)cn1 | 0.4576
CN(CCN1CCOCC1)S(=O)(=O)CC1CCCC1 | -5.333
CC(C)c1cc(C(=O)NCC2(C(N)=O)CCOCC2)nn1C(C)(C)C | -12.39
CN(C)CCNC(=O)c1nc2c(s1)CCCN2C(=O)C1CC1.O=C(O)C(F)(F)F | 97.24
CC(=O)N[C@@H]1CN(Cc2ccccc2C(=O)O)C[C@H]1C(C)C | -2.27
CC(C)n1ccnc1CN1CCCN(C(=O)c2nccnc2N)CC1 | 3.581
Cc1ncc2c(n1)CCCC2NC(=O)c1ccccc1C(=O)O (stereo not given) | 116.6
CNS(=O)(=O)c1cc(C(=O)NC2COc3ccccc32)cc(C)c1C (stereo not given) | 105.8
CCN(Cc1ccco1)C(=O)NCC(c1cccs1)N(C)C (stereo not given) | -4.593
COCC(=O)N1CCc2c(CNS(C)(=O)=O)n[nH]c2C1 | 5.679
Cc1occc(=O)c1OCc1noc(C(=O)NC(C)C)n1 | 81.24
COc1nn(C)cc1C(=O)N1CCC(c2ccccc2)C1 (stereo not given) | 121.1
Cc1cccc(-c2noc(CN3CCCC3Cn3cccn3)n2)c1 (stereo not given) | 3.964
CCC1CN(CC(=O)N2CCC2)CCN1CCOC (stereo not given) | 4.498
CSCc1noc(CN(C)C(C)c2nc(C)sc2C)n1 (stereo not given) | -2.011
Cc1nn(C)cc1-c1ccnc(N(C)Cc2cnn(C)c2)n1 | -26.11
CCN(CC)S(=O)(=O)c1ccc(CCC(=O)NCc2cc(C)on2)cc1 | 7.778
Cc1cc(CN2CCN(CC3CC3)[C@@H]3CS(=O)(=O)C[C@@H]32)ccc1F | 0.5835
O=C(CCc1ccccc1)Nc1ncccc1OC(F)F | -7.341
CC(=O)N1CCO[C@H]2[C@H](OCCCn3cccn3)CC[C@@H]21.O=C(O)C(F)(F)F | 121.4
Cc1ccc(OC2(C(=O)O)CCN(C(=O)c3cccs3)CC2)cn1 | -10.49
Cc1cc(C)n(C2CN(CCC(=O)NCCc3ccccc3)C2)n1 | 114.1
O=C(c1cnco1)N1C[C@@H]2CC[C@H](Oc3ccccc3F)[C@@H]2C1 | -11.33
Cc1c(Br)cc2c(c1C)OCC(N(C)C)C2=O (stereo not given) | 95.66

Structure (SMILES) | Percent Effect [%]
O=C(C1CCC2(CCN(CC3CCOCC3)CC2)O1)N1CCCC1.O=C(O)C(F)(F)F (stereo not given) | -34.36
O=C1OCCN1CCS(=O)(=O)c1cccc(Cl)c1 | -8.046
CCc1cnc(N2C[C@H]3C[C@H](C(=O)N(C)C)[C@@H](C2)O3)nc1 | -23.08
CCc1cnc(CN2CCC(O)(c3cc(OC)cc(OC)c3)CC2)o1 | -1.491
CC(=O)N1CCC(c2nc3ccc(-c4ccnn4C)cn3n2)CC1.O=C(O)C(F)(F)F | 79.91
Cc1nc(C2CCCN2Cc2ccc(S(=O)(=O)N(C)C)o2)no1 (stereo not given) | 115.8
CCOc1cc(CNc2nnn(C)n2)ccc1OCc1ccc(Cl)cc1 | 121.9
O=C(O)C(F)(F)F.O=C(c1c[nH]cn1)N1CCC(F)(F)C2(CCN(c3cccc(F)c3)C2)C1 (stereo not given) | -14.3
c1cc(-c2cnc(NC3CC3)nc2[C@@H]2CCCO2)ccn1 | 175.9
Cc1cccc2cc(CNCCCN3CCOCC3)c(=O)[nH]c12 | -14.11
CCC(NC(=O)C1CCN(S(C)(=O)=O)CC1)c1ccc(OC)c(C)c1 (stereo not given) | -3.123
CCc1nnc2n1CCN(Cc1csc(-c3ccc(C)o3)n1)C2 | -1.199
CCN(CC)CCNC(=O)c1nn(CC)cc1Cl | 13.81
COC(=O)CN(Cc1ccccc1C)C(=O)CCNC(=O)C(C)(C)C | 10.54
Nc1nc2c(c(N3CCCC(CN4CCCC4=O)C3)n1)CCNCC2 (stereo not given) | -1.007
CCC(C)(C)NC(=O)C1CC(=O)N(CC2CC2)C1 (stereo not given) | 3.552
O=C(c1nnn(-c2ccc(F)cc2)n1)N1CCC(O)CC1 | 1.522
CCCc1cc(C(=O)N(Cc2cccnc2)C[C@@H]2CCC(=O)N2)no1 | -10.16
Cc1csc(NC(=O)C2(C)CN(C)CCO2)n1 (stereo not given) | 103.9
CCC(=O)N1Cc2nnc(C3CCOCC3)n2C(Cc2c[nH]cn2)C1 (stereo not given) | -1.737
Cc1cc(C)c(CNC(=O)N2CCCC2c2ccccc2)c(=O)[nH]1 (stereo not given) | 10.36
CCOc1cccc(C(=O)N2CCC3(CC2)[C@H](O)C[C@@H]3OC)c1 | 2.834
CSC(C)C(=O)N1CCCN(Cc2cscn2)CC1 (stereo not given) | -14.88
CC(C)(C)OC(=O)NCC(=O)NCc1ccc(Cl)s1 | 16.63
Clc1ccc(CN2CCN(Cn3nccc3-c3cccnc3)CC2)s1 | 6.087

From ChEMBL document CHEMBL3988442, “University of Dundee, Small-Polar-MMV Screening Library” (2021)
